An excerpt weighted towards active compounds, which were near 19% of everything screened.
MCF10A rerep: A quantitative high throughput screen for small molecules that induce DNA re-replication in MCF 10a normal breast cells; MCF 10A DNA re-replication, Hoechst nuclear intensity, 48 h; Potency, µM (titrated, usually from 46.1 µM), actives largely listed as activators; actives 2.9% (n = 350,000); AID 624296, 2012; further: nearly all actives have a fitted effect of over 50% in size
BCR signal inh: qHTS Assay to Find Inhibitors of Chronic Active B-Cell Receptor Signaling; ABC-DLBCL IkBa-CBG/CBR reporter, luminescence ratio, 4 h; actives 0.05% (n = 340,000); AID 493014, 2011; Potency, µM (series often up to 46.1 µM), usual class: inhibitors; active means well fitted inhibition curve with a large enough effect in the signal ratio, with a control signal flat, not every such curve was filed as active; inconclusive means small, poorly fitted or top-dose-only effect, or effect the other way, or a change in a side signal; the % refers to the signal ratio
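TMD8 ABC-DLBCL cells carrying doxycycline-inducible green luciferase fused to IkappaBalpha plus unfused red luciferase were exposed to compounds (up to 46 uM) for 4 hrs at 37C. Activity came from the overlap-corrected green/red luminescence ratio.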
SW480 rerep: A quantitative high throughput screen for small molecules that induce DNA re-replication in SW480 colon adenocarcinoma cells | actives 1.8% (n = 340,000) | Potency, µM (titrated, usually from 46.1 µM), actives largely listed as activators | SW480 DNA re-replication, Hoechst DNA content imaging, 48 h; further: nearly all actives have a fitted effect of over 55% in size
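250 cells/well; 23 nL cpd via pin tool; 48 hr, 37 C, 5% CO2; Hoechst 40 min; imager read of total nuclear intensity, ex 405/em 500-530 nm.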
IL-1B inflam inh: qHTS for Inhibitors of Inflammasome Signaling: IL-1-beta AlphaLISA Primary Screen | THP-1 LPS/ATP IL-1B secretion, AlphaLISA, 16 h; stronger effect = lower value | activity change, % at 57.5 µM | actives 4.7% (n = 360,000) | AID 743279, 2014; in the data active means activity change below about -50%; inconclusive means mostly about -30% to -49%
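Secreted IL-1B measured by AlphaLISA bead assay after 16 h compound exposure of THP-1 cells; compounds (final up to 57.5 uM) added 1 h before LPS (250 ng/mL) and ATP (1.25 mM) stimulation; lower signal means less secretion.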
DT40 TDP1 no CPT: qHTS for Inhibitors of human tyrosyl-DNA phosphodiesterase 1 (TDP1): qHTS in cells in absence of CPT; DT40 Tdp1-/- hTDP1 cells, no CPT, ATP luminescence, 48 h; Potency, µM (doses to about 46.2 µM), most hits filed as inhibitors; actives 15% (n = 420,000); further: nearly all actives have a fitted effect of over 55% in size
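DT40 Tdp1-/-;hTDP1 cells, no CPT (DMSO vehicle only), 400 cells/well; compounds pin-transferred; ≥48 hr, 37 °C; CellTiter-Glo 30 min RT dark, luminescence read.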
DT40 TDP1 CPT: qHTS for Inhibitors of human tyrosyl-DNA phosphodiesterase 1 (TDP1): qHTS in cells in presence of CPT; actives 12% (n = 420,000); chicken DT40 Tdp1-/-;hTDP1 cells + 20 nM CPT, ATP luminescence, 48 h; Potency, µM (doses to about 46.2 µM), usual class: inhibitors; further: nearly all actives have a fitted effect of over 55% in size
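Cell growth measured by CellTiter-Glo luminescence after a minimum 48 h, 37 C compound exposure with 20 nM CPT in Tdp1-knockout DT40 cells stably expressing hTDP1, seeded 400/well; qHTS titration format.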
Numbers stand for hits; [ ] = remark or other dose. Unless noted, the call rests on the fitted dose curve; in most records, active means well fitted curve in the direction sought with a large enough effect; inconclusive means small, poorly fitted or top-dose-only effect, or another doubt; inactive means no such curve, though single readings can be large; an effect the other way counts as inactive or inconclusive.

CCOc1ccc(CNC(=O)Cn2cc3c(n2)-c2c(oc(C(=O)N4CCOCC4)c2C)CC3)cc1 was read as DT40 TDP1 no CPT 21µM and DT40 TDP1 CPT inconclusive.
Cc1cc(-c2ccc(C(C)C)c(S(=O)(=O)N3CCOc4ccccc43)c2)on1 was read as MCF10A rerep inactive, BCR signal inh inactive, SW480 rerep inconclusive, IL-1B inflam inh inactive, DT40 TDP1 no CPT 18µM and DT40 TDP1 CPT inconclusive.
Screening c1ccc(-c2nc3ccccn3c2NCc2ccc3c(c2)OCO3)cc1 returned MCF10A rerep inactive, BCR signal inh inactive, SW480 rerep inactive, IL-1B inflam inh inconclusive, DT40 TDP1 no CPT inactive and DT40 TDP1 CPT inactive.
For COC(=O)c1ccccc1NC(=O)CN(C)S(=O)(=O)c1ccc(OC)cc1 the results were MCF10A rerep inactive, BCR signal inh inactive, SW480 rerep inactive, IL-1B inflam inh inactive, DT40 TDP1 no CPT inconclusive and DT40 TDP1 CPT inconclusive.
`Cc1cc(C)nc(N2CCC(C(=O)Nc3ccc4c(c3)OCO4)CC2)n1` gave MCF10A rerep inactive, BCR signal inh inactive, SW480 rerep inactive, IL-1B inflam inh inactive, DT40 TDP1 no CPT 9.2µM and DT40 TDP1 CPT 8.2µM.
Screening COc1cc(CN(C(=O)COc2ccccc2Cl)c2ccccn2)cc(OC)c1OC returned DT40 TDP1 no CPT 18.4µM and DT40 TDP1 CPT inconclusive.
Screening COC(=O)c1cc(OC)c(OC)cc1NC(=O)c1ccc(C)o1 returned MCF10A rerep inactive, BCR signal inh inconclusive, SW480 rerep inactive, IL-1B inflam inh inactive, DT40 TDP1 no CPT 18µM and DT40 TDP1 CPT 15µM.
Screening CCOC(=O)c1ccc(Oc2coc3cc(O)ccc3c2=O)cc1 returned MCF10A rerep inactive, BCR signal inh inactive, SW480 rerep inconclusive, IL-1B inflam inh inactive, DT40 TDP1 no CPT inactive and DT40 TDP1 CPT inactive.
COc1cc2c(cc1NC(=O)COC(=O)[C@@H](NS(=O)(=O)c1cccc(Cl)c1)C(C)C)oc1ccccc12 was read as MCF10A rerep inactive, BCR signal inh inactive, SW480 rerep inactive, IL-1B inflam inh inactive, DT40 TDP1 no CPT 16µM and DT40 TDP1 CPT inconclusive.
O=C(Nc1ccc2nc(-c3ccc4nc[nH]c4c3)[nH]c2c1)c1cccs1 was read as MCF10A rerep inconclusive, BCR signal inh inactive, SW480 rerep inactive, IL-1B inflam inh inactive, DT40 TDP1 no CPT inconclusive and DT40 TDP1 CPT inactive.
Cc1ccc(NC(=O)Cn2cnc(C(=O)Nc3ccc(C)c(C)c3)n2)cc1C was read as MCF10A rerep inactive, BCR signal inh inactive, SW480 rerep inactive, IL-1B inflam inh inactive, DT40 TDP1 no CPT inactive and DT40 TDP1 CPT inactive.
Screening CCc1nn(CC(=O)N2CCN(c3ccc(OC)cc3)CC2)c(=O)c2cc3occc3n12 returned MCF10A rerep inactive, BCR signal inh inactive, SW480 rerep inactive, IL-1B inflam inh inactive, DT40 TDP1 no CPT inactive and DT40 TDP1 CPT inactive.
O=C(NCC1COc2ccccc2O1)c1ccc(Cl)c(S(=O)(=O)N2CCCC2)c1 (configuration not stated) was read as MCF10A rerep inactive, BCR signal inh inactive, SW480 rerep inconclusive, IL-1B inflam inh inactive, DT40 TDP1 no CPT inconclusive and DT40 TDP1 CPT inconclusive.
For COc1ccc(Br)cc1/C=C/C(=O)Nc1c(C)cccc1C the results were MCF10A rerep inactive, BCR signal inh inactive, SW480 rerep inactive, IL-1B inflam inh inactive, DT40 TDP1 no CPT 23µM and DT40 TDP1 CPT inconclusive.
Cc1cccc(NC(=S)NNC(=S)NCc2ccccc2)c1 was read as MCF10A rerep inactive, BCR signal inh inactive, SW480 rerep inactive, IL-1B inflam inh inactive, DT40 TDP1 no CPT inactive and DT40 TDP1 CPT inactive.
Screening Nc1c(C(=O)N/N=C/c2ccc(F)cc2)oc2nc(-c3ccccc3)cc(-c3ccco3)c12 returned MCF10A rerep 20.6µM, BCR signal inh inactive, SW480 rerep inactive, DT40 TDP1 no CPT 10.3µM and DT40 TDP1 CPT 23.1µM.
Screening COC(=O)N/N=C/c1cc(Br)ccc1O returned MCF10A rerep inactive, BCR signal inh inconclusive, SW480 rerep inactive, IL-1B inflam inh inactive, DT40 TDP1 no CPT inactive and DT40 TDP1 CPT inactive.
`O=C(Cn1cnc2c(nnn2Cc2ccc(F)cc2)c1=O)Nc1cccc(F)c1` gave MCF10A rerep inactive, BCR signal inh inactive, SW480 rerep inactive, IL-1B inflam inh inactive, DT40 TDP1 no CPT inconclusive and DT40 TDP1 CPT inconclusive.
Screening O=C(CN1CCN(C(=O)C2COc3ccccc3O2)CC1)Nc1ccccc1 (configuration not stated) returned MCF10A rerep inactive, BCR signal inh inactive, SW480 rerep inactive, IL-1B inflam inh inactive, DT40 TDP1 no CPT inactive and DT40 TDP1 CPT inactive.
Screening CCOC(=O)[C@]12CCCC=C1N(Cc1cccc3ccccc13)C(=O)[C@H](CC(=O)NCCCOC)C2 returned IL-1B inflam inh inactive, DT40 TDP1 no CPT inconclusive and DT40 TDP1 CPT inconclusive.
For COc1cc(=O)n2c(c1C(=O)N(C)Cc1cscn1)CCN(C(=O)c1cccc(C)c1C)CC2 the results were DT40 TDP1 no CPT inactive and DT40 TDP1 CPT inactive.
Screening CN(CC(=O)Nc1ccccc1Cl)CC(=O)Nc1sc2c(c1C(N)=O)CCC2 returned MCF10A rerep 3.3µM, BCR signal inh inconclusive, SW480 rerep inconclusive, IL-1B inflam inh inconclusive, DT40 TDP1 no CPT 18µM and DT40 TDP1 CPT 26µM.
CN(C(=S)NC(=O)/C=C/c1ccc(F)cc1)C1CCCCC1 was read as MCF10A rerep inactive, BCR signal inh inconclusive, SW480 rerep inactive, IL-1B inflam inh -66, DT40 TDP1 no CPT inactive and DT40 TDP1 CPT inactive.
For CCOC(=O)C1(CCc2ccccc2)CCN(Cc2ccc(O)cc2)CC1 the results were MCF10A rerep inactive, BCR signal inh inconclusive, SW480 rerep inactive[1.84 µM], IL-1B inflam inh inactive, DT40 TDP1 no CPT 20.6µM and DT40 TDP1 CPT 16.4µM.
`Cc1c(C(=O)OC(C)C)sc(NC(=O)c2cnccn2)c1C(=O)OC(C)C` gave MCF10A rerep inactive, SW480 rerep inactive, IL-1B inflam inh inactive, DT40 TDP1 no CPT inactive and DT40 TDP1 CPT inactive.
Screening CC(CNC(=O)c1ccc2c(c1)nc1n2CCCCC1)c1ccccc1 (configuration not stated) returned DT40 TDP1 no CPT inconclusive and DT40 TDP1 CPT 23.1µM.
`CC(NS(=O)(=O)c1ccc2c(c1)CC(C)N2C(=O)C1CC1)c1ccccc1` (configuration not stated) gave MCF10A rerep inactive, BCR signal inh inactive, SW480 rerep inactive, IL-1B inflam inh inactive, DT40 TDP1 no CPT inactive and DT40 TDP1 CPT inactive.
`CCOc1ccc2nc(NC(=O)CN3CCN(CC)CC3)sc2c1` gave MCF10A rerep inactive, BCR signal inh inactive, SW480 rerep inactive, IL-1B inflam inh inactive, DT40 TDP1 no CPT inconclusive and DT40 TDP1 CPT inactive.

Compound activity from PubChem.
